{"source": "PubChem BioAssay (NCATS)", "key": {"[1]": {"experiment": "Cytotoxicity counterscreen for NFkB agonists and antagonists (AID 624476); further: on the % scale 0 is the no-effect control and ±100 the full control effect"}, "[2]": {"experiment": "Cell Proliferation Assay against the TMD8 Cell Line (AID 651645)", "details": "TMD8 DLBCL cell line proliferation/viability; at 46.1 µM (top of the series) unless noted", "method_in_brief": "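Luminescent ATP read-out (CellTiter-Glo, 15 min RT) after 48 h compound exposure of log-growing TMD8 cells at 37C; percent activity scaled between DMSO as 100% and 9.2 uM bortezomib final as 0%.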"}, "[3]": {"experiment": "Cell Proliferation Assay against the HBL1 Cell Line (AID 651646)", "details": "HBL1 DLBCL cells; at 46.1 µM (top of the series) unless noted", "method_in_brief": "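500 log-phase HBL1 cells per well in phenol red-free RPMI with 5% FBS were treated with compounds for 48 h at 37 °C, 5% CO2. Viability was read by CellTiter-Glo luminescence, normalized to DMSO (100%) and 9.2 uM bortezomib final (0%).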"}, "[4]": {"experiment": "Cell Proliferation Assay against the TMD8 Cell Line (Caspase readout at 16 hrs) (AID 651712); further: potency means the concentration at half of the fitted maximal effect", "method_in_brief": "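TMD8 cells (500/well) in phenol-red-free RPMI with glutamine, 5% FBS, were exposed to compounds for 16 h at 37 °C. Caspase 3/7 activation was read by Caspase-Glo luminescence; percent activity normalised to DMSO (0%) and 9.2 uM bortezomib final (100%).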"}, "[5]": {"experiment": "qHTS Assay for Identification of Small Molecule Agonists for NFkB Signaling Pathway. (AID 624478); further: 0% is about no effect", "method_in_brief": "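NFkB-bla ME-180 cells (beta-lactamase reporter under NFkB response element) were plated overnight, treated with compound plus TNF alpha at 10 pM final (its EC50) for 5 hrs at 37 C, then loaded with LiveBLAzer substrate for 2 hrs.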"}, "[6]": {"experiment": "qHTS Assay for Identification of Small Molecule Antagonists for NFkB Signaling Pathway. (AID 624479; calls by dose curve;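 further: pathway stimulated with TNF alpha; potency means the concentration at half of the fitted maximal effect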)"}, "[7]": {"experiment": "Cell Proliferation Assay against the TMD8 Cell Line (Caspase readout at 8 hrs) (AID 651713)", "method_in_brief": "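TMD8 cells (500/well) in phenol red-free RPMI with 5% FBS were treated with compounds for 8 h at 37C, 5% CO2. Caspase-Glo 3/7 luminescence was read after 15 min at room temperature and normalised to DMSO (0%) and 9.2 uM bortezomib (100%).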"}}, "note": "Inconclusive results are not listed. The source made the active and inactive calls. Unless noted, the call rests on the fitted dose curve; in most records, active means well fitted curve in the direction sought with a large enough effect; inconclusive means small, poorly fitted or top-dose-only effect, or another doubt; inactive means no such curve, though single readings can be large; an effect the other way counts as inactive or inconclusive."}
{"smiles": "CCOc1cc(N2CCC(O)CC2)ccc1Nc1ncc2c(n1)N(C)c1ccccc1C(=O)N2C", "values": [{"measurement": "Potency", "setting": "[1]", "value": "inactive"}, {"measurement": "viability (% of control)", "setting": "[2]", "value": 2.87, "unit": "%"}, {"measurement": "viability, percent of control", "setting": "[3]", "value": 29, "unit": "%"}, {"measurement": "Potency", "setting": "[4]", "value": "20.9 µM (active)"}]}
{"smiles": "CN(C)c1ccc(Nc2nc(N)n(C(=O)c3c(F)cccc3F)n2)cc1", "values": [{"measurement": "outcome", "setting": "[5]", "value": "inactive"}, {"measurement": "Potency", "setting": "[6]", "value": "14.9 µM (active)"}, {"measurement": "viability (% of control)", "setting": "[2]", "value": 28.9, "unit": "%"}, {"measurement": "viability, percent of control", "setting": "[3]", "value": 46.5, "unit": "%"}, {"measurement": "Potency", "setting": "[7]", "value": "inactive"}]}
{"smiles": "Cc1cc2c(F)c(Oc3ncnn4cc(OC[C@@H](C)O)c(C)c34)ccc2[nH]1", "values": [{"measurement": "outcome", "setting": "[5]", "value": "inactive"}, {"measurement": "viability (% of control)", "setting": "[2]", "value": 42.5, "unit": "%"}, {"measurement": "viability, percent of control", "setting": "[3]", "value": 34.5, "unit": "%"}, {"measurement": "Potency", "setting": "[7]", "value": "inactive"}]}
